The supplement of paper PMC10849652
Targets with a hit are over-represented here; the source holds about 7,900 in all. About 0.6% of all pairs of compound and target were hits. Values without a mark were called inactive.

What was measured:
Experiment in all cases: log2 fold change, soluble protein after heating vs DMSO (PISA); higher = thermal stabilisation; K562 cells, 10 uM, 30 min; active = over 0.2 and 3.5 SD of the protein, either way, in both replicates (recomputed)
[1] = compound: CS(=O)(=O)c1ccc(-c2cnc(N)c(C(=O)Nc3ccccc3)n2)cc1
Procedure, shortened: (§1)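 Thermal stability values are relative to control samples and come from duplicates. They are expressed as log2 fold changes. For measurement, K562 cells (2×10^6 cells/mL) received 10 μM compound for 30 min, and aliquots were heated for 3 min over 48°C-58°C, pooled, and extracted at 4°C in PBS with 0.5% NP-40. Soluble protein, the supernatant after 21,000xg for 90 min, was quantified by TMTpro 16plex LC-MS/MS with equalised channel sums.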

crizotinib = compound: C[C@@H](Oc1cc(-c2cnn(C3CCNCC3)c2)cnc1N)c1c(Cl)ccc(F)c1Cl [crizotinib]
Procedure, shortened: as §1

[2] = compound: C[C@H](C1=CC=C(C=C1)C(=O)NC2=C3C=CNC3=NC=C2)N
Procedure, shortened: as §1

duvelisib = compound: C[C@H](Nc1ncnc2nc[nH]c12)c1cc2cccc(Cl)c2c(=O)n1-c1ccccc1 [duvelisib]
Procedure, shortened: as §1

tozasertib = compound: Cc1cc(Nc2cc(N3CCN(C)CC3)nc(Sc3ccc(NC(=O)C4CC4)cc3)n2)n[nH]1 [tozasertib]
Procedure, shortened: as §1

[3] = compound: Cc1cc(SCc2sc(-c3ccc(C(F)(F)F)cc3)nc2C)ccc1OCC(=O)O
Procedure, shortened: as §1

doramapimod = compound: Cc1ccc(-n2nc(C(C)(C)C)cc2NC(=O)Nc2ccc(OCCN3CCOCC3)c3ccccc23)cc1 [doramapimod]
Procedure, shortened: as §1

bafetinib = compound: Cc1ccc(NC(=O)c2ccc(CN3CC[C@H](N(C)C)C3)c(C(F)(F)F)c2)cc1Nc1nccc(-c2cncnc2)n1 [bafetinib]
Procedure, shortened: as §1

nilotinib = compound: Cc1cn(-c2cc(NC(=O)c3ccc(C)c(Nc4nccc(-c5cccnc5)n4)c3)cc(C(F)(F)F)c2)cn1 [nilotinib]
Procedure, shortened: as §1

[4] = compound: Cc1nc(Nc2n[nH]c3c2CN(C(=O)N[C@H](CN(C)C)c2ccccc2)C3(C)C)c2sccc2n1
Procedure, shortened: as §1

dasatinib = compound: Cc1nc(Nc2ncc(C(=O)Nc3c(C)cccc3Cl)s2)cc(N2CCN(CCO)CC2)n1 [dasatinib]
Procedure, shortened: as §1

[5] = compound: Cc1ncc(-c2ccnc(Nc3ccc(S(C)(=O)=O)cc3)n2)n1C(C)C
Procedure, shortened: as §1

[6] = compound: Cn1cc(-c2ccc3c(c2)CCN3C(=O)Cc2cccc(C(F)(F)F)c2)c2c(N)ncnc21
Procedure, shortened: as §1

tipifarnib = compound: Cn1cncc1[C@@](N)(c1ccc(Cl)cc1)c1ccc2c(c1)c(-c1cccc(Cl)c1)cc(=O)n2C [tipifarnib]
Procedure, shortened: as §1

mubritinib = compound: FC(F)(F)c1ccc(/C=C/c2nc(COc3ccc(CCCCn4ccnn4)cc3)co2)cc1 [mubritinib]
Procedure, shortened: as §1

gandotinib = compound: Cc1cc(Nc2cc(CN3CCOCC3)c3nc(C)c(Cc4ccc(Cl)cc4F)n3n2)n[nH]1 [gandotinib]
Procedure, shortened: as §1

ispinesib = compound: Cc1ccc(C(=O)N(CCCN)[C@@H](c2nc3cc(Cl)ccc3c(=O)n2Cc2ccccc2)C(C)C)cc1 [ispinesib]
Procedure, shortened: as §1

[7] = compound: Cc1cccc(CC(=O)N2CCc3c2ccc(-c2cn(C)c4ncnc(N)c24)c3F)n1
Procedure, shortened: as §1

[8] = compound: Cn1cc(-c2ccc3nnc(C(F)(F)c4ccc5ncccc5c4)n3n2)cn1
Procedure, shortened: as §1

[9] = compound: C[C@@H]1COCCN1C2=NC(=NC(=C2)C3(CC3)S(=O)(=O)C)C4=C5C=CNC5=CC=C4
Procedure, shortened: as §1

Sequence of UniProt Q96H55 (Q96H55 whole entry, looked up): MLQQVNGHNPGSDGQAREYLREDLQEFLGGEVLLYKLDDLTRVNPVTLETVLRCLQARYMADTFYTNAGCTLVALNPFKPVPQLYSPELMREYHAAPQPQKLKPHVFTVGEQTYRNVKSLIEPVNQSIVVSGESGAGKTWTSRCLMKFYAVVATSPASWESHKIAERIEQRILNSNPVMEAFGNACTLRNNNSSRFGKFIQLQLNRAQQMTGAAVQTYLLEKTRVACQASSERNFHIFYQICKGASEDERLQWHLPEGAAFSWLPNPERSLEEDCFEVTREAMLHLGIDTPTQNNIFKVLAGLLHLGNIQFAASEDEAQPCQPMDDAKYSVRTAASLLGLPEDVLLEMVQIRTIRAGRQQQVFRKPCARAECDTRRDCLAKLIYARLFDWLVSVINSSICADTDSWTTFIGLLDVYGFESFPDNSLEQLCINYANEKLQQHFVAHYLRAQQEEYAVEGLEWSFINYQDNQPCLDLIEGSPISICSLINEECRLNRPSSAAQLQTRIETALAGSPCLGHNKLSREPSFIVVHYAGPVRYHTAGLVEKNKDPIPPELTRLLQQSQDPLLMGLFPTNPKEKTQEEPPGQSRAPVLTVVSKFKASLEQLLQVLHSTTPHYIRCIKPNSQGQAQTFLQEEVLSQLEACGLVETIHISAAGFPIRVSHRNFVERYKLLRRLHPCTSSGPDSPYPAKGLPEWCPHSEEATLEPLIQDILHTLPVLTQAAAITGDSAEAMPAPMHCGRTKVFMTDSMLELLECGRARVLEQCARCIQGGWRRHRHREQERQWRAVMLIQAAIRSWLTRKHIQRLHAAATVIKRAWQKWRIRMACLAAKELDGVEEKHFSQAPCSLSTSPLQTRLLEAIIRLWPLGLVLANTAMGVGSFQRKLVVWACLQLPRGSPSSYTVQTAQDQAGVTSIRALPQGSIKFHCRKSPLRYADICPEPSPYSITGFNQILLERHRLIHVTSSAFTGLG
Sequence of UniProt Q9UHC9 (Q9UHC9 whole entry, looked up): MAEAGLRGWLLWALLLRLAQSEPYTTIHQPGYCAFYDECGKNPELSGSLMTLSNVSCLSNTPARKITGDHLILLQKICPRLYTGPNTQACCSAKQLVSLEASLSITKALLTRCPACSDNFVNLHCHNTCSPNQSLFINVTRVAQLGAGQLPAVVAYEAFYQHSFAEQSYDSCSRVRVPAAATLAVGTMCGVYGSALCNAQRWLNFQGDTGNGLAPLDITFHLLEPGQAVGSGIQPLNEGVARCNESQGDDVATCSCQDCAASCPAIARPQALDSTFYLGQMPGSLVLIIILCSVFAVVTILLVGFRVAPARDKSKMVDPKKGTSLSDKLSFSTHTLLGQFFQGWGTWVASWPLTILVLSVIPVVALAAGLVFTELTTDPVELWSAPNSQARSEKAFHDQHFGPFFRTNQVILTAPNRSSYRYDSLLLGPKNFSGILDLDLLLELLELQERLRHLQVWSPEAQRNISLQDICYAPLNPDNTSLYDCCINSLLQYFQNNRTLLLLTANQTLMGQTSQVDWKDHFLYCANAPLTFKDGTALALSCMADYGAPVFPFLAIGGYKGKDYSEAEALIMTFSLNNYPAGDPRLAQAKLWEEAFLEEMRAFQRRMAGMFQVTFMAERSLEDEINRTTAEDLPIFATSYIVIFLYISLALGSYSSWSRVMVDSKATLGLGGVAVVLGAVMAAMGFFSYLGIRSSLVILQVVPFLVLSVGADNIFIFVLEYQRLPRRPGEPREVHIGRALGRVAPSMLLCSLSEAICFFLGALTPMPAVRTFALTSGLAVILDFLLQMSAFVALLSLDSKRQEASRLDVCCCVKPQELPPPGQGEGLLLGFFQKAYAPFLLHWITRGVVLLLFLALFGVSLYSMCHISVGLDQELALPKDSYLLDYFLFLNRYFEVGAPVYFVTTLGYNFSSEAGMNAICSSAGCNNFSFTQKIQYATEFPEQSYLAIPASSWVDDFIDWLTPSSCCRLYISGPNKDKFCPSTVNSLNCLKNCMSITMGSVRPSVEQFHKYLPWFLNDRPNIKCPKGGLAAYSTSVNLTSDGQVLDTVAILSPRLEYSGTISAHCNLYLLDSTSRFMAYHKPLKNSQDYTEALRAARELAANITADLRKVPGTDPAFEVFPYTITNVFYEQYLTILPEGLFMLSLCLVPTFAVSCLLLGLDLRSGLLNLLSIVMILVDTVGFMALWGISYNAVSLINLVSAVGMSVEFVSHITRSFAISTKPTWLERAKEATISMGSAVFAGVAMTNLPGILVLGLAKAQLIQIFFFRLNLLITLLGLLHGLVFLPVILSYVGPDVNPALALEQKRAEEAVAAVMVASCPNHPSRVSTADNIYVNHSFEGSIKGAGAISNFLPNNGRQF
Sequence of UniProt Q9H1P3 (Q9H1P3 whole entry, looked up): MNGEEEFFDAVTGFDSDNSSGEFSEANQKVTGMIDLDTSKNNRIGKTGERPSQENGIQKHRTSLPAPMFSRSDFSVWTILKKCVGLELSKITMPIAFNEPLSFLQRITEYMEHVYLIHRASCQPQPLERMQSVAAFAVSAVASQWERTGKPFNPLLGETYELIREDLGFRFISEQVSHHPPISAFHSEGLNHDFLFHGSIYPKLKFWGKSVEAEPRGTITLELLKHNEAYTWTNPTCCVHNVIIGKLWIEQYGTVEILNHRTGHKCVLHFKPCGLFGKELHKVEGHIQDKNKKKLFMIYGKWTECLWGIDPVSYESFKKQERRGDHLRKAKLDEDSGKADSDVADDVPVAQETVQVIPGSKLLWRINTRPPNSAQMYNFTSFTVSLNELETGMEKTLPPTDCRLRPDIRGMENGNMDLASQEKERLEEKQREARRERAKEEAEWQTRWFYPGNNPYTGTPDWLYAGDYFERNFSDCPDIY
Sequence of UniProt O75052 (O75052 whole entry, looked up): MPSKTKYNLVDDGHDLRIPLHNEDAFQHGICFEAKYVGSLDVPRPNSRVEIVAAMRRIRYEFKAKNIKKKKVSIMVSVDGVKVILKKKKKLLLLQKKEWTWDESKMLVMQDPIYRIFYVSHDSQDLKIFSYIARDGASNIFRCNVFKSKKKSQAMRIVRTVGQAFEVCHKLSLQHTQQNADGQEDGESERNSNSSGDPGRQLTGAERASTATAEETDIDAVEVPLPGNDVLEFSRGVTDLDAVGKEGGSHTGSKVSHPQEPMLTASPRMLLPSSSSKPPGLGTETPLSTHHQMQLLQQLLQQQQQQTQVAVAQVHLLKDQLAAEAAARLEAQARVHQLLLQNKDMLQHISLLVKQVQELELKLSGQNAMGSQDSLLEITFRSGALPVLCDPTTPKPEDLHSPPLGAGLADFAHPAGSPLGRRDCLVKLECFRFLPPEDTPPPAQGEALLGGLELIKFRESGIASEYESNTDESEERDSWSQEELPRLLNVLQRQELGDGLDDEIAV
Sequence of UniProt Q86UD1 (Q86UD1 whole entry, looked up): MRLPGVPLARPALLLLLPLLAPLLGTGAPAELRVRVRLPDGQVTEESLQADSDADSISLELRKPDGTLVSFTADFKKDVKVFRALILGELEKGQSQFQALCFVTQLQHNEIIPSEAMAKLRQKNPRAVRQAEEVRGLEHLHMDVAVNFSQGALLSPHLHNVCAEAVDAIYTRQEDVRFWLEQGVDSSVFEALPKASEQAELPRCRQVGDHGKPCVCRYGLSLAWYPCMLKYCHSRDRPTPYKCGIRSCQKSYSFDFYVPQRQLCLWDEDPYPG
Sequence of UniProt Q8IXH7 (Q8IXH7 whole entry, looked up): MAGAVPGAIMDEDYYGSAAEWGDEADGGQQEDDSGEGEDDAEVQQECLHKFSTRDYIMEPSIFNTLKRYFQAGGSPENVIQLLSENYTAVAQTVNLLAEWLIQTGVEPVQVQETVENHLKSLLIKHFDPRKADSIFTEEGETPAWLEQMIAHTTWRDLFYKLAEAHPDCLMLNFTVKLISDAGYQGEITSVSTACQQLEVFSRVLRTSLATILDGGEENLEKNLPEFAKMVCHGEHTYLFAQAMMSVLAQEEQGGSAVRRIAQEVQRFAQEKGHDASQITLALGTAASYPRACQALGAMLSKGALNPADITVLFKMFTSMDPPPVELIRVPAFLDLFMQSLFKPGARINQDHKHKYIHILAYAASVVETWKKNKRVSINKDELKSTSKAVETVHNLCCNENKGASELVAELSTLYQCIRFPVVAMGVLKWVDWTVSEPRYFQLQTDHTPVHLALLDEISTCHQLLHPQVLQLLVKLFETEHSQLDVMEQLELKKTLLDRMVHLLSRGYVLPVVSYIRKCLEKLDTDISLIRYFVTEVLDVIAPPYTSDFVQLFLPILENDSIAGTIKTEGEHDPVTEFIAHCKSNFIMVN
Sequence of UniProt Q9UI43 (Q9UI43 whole entry, looked up): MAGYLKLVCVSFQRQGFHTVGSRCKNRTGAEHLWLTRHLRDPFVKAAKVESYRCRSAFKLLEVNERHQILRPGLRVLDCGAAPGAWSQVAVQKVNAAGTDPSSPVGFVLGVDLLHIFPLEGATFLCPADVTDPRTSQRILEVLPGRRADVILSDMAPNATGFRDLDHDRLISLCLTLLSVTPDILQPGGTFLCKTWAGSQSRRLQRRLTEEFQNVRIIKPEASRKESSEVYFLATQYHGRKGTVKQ
Sequence of UniProt Q9HCD5 (Q9HCD5 whole entry, looked up): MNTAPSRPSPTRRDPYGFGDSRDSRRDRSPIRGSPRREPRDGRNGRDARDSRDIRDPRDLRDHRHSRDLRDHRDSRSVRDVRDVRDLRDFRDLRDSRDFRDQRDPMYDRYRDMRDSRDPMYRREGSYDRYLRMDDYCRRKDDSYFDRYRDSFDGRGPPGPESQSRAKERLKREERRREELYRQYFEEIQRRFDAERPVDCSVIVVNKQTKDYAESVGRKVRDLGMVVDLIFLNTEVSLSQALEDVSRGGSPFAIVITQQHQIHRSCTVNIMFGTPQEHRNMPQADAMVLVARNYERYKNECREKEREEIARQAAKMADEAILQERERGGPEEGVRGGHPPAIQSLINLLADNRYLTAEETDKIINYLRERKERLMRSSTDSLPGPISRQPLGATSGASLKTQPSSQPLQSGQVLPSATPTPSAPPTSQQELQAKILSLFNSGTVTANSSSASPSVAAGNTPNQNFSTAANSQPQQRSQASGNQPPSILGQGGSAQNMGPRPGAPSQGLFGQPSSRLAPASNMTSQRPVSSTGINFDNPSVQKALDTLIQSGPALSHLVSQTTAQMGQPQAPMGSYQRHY

Target | log2 fold change [1] | log2 fold change (crizotinib) | log2 fold change [2] | log2 fold change (duvelisib) | log2 fold change (tozasertib) | log2 fold change [3] | log2 fold change (doramapimod) | log2 fold change (bafetinib) | log2 fold change (nilotinib) | log2 fold change [4] | log2 fold change (dasatinib) | log2 fold change [5] | log2 fold change [6] | log2 fold change (tipifarnib) | log2 fold change (mubritinib) | log2 fold change (gandotinib) | log2 fold change (ispinesib) | log2 fold change [7] | log2 fold change [8] | log2 fold change [9]
NPC1L1 (UniProt Q9UHC9) | 0.002 | -0.07 | -0.044 | 0.107 | -0.059 | -0.159 | 0.033 | -0.05 | 0.659 | 0.52 | -0.117 | -0.384 (active) | 0.012 | 0.094 | 0.008 | – | – | – | – | –
NA, A0A1W2PSA9 | – | – | 0.041 | 0.311 | -0.062 | -0.371 | – | – | – | – | 0.289 | – | 0.218 | – | – | 0.403 | -0.059 | 0.022 | -0.118 | –
NOS1AP (UniProt O75052) | – | – | 0.237 | – | -0.164 | – | – | -0.052 | – | – | – | – | 0.067 | -0.037 | 0.165 | – | -0.279 | – | -0.179 | 0.101
NELFCD (UniProt Q8IXH7) | – | 0.349 | 0.006 | 0.13 | – | 0.249 | 0.025 | 0.116 | -0.233 | -0.003 | -0.158 | 0.064 | 0.061 | 0.035 | – | -0.327 | – | -0.111 | – | 0.145
NA (UniProt J3KR12) | – | 0.251 | – | – | – | – | -0.017 | 0.338 | 0.208 | -0.221 | – | -0.196 | – | – | 0.16 | – | 0.006 | – | -0.112 | 0.061
MRM2 (UniProt Q9UI43) | – | – | -0.042 | 0 | -0.119 | 0.123 | – | – | -0.069 | -0.049 | -0.381 | 0.043 | 0.164 | -0.011 | – | – | – | – | – | –
NIPSNAP2 (UniProt C9J7B1) | 0 | – | – | – | – | – | – | -0.045 | – | – | – | – | – | – | 0.173 | – | – | – | – | –
OAF (UniProt Q86UD1) | -0.112 | – | – | – | – | – | – | – | – | – | – | – | – | – | -0.104 | – | 0.014 | – | 0.199 | –
NAP1L1 (UniProt B7Z9C2) | – | -0.015 | – | 0.327 | – | 0.433 | 0.155 | -0.11 | -0.011 | -0.002 | -0.347 | -0.043 | – | – | 0.049 | 0.041 | – | -0.249 | – | –
MYSM1 (UniProt Q5VVJ2) | 0.067 | -0.091 | – | – | – | – | -0.045 | -0.138 | – | – | – | – | – | – | – | – | 0.128 | – | 0.18 | –
MMADHC (UniProt Q9H3L0) | – | 0.065 | 0.093 | 0.007 | -0.001 | 0.084 | 0.099 | 0.038 | -0.068 | -0.173 | -0.155 | 0.023 | -0.138 | 0.024 | -0.005 | -0.087 | -0.038 | 0.054 | -0.063 | –
MSANTD2 (UniProt Q6P1R3) | 0.295 | – | – | 0.019 | 0.064 | 0.039 | – | – | – | – | -0.042 | – | – | – | – | – | – | – | – | 0.089
NCOA5 (UniProt Q9HCD5) | -0.005 | -0.131 | – | -0.155 | – | 0.052 | 0.168 | – | -0.428 | -0.92 (active) | -0.043 | 0.218 | – | 0.164 | – | 0.05 | 0.02 | -0.04 | -0.203 | –
OSBPL2 (UniProt Q9H1P3) | – | – | 0.124 | – | – | – | – | – | – | – | – | – | 0.37 | -0.009 | 0.465 | – | – | – | – | –
MYO19 (UniProt Q96H55) | – | 0.047 | 0.491 | -0.07 | – | 0.158 | 0.066 | 0.007 | -0.022 | -0.045 | -0.111 | 0.038 | -0.099 | 0.048 | – | -0.081 | -0.065 | -0.068 | -0.069 | -0.215
